# Assay outcomes from PubChem BioAssay.
# Only some compounds are listed: those with a hit (about 0.71% of all), similar ones and a draw of the others.
# IDE inh = cellular human IDE inhibition. P14735. 0.41% of 320,000 active. inhibition, % at 5.59 µM. HEK cells, FAbetaB cleavage, fluorescence polarization;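 active means percent inhibition above the average of all tested compounds plus 3 SD, set per screening campaign, cut at about 16% in these data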;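 further: IDE supplied by intact live HEK cells; FP after avidin binding of uncleaved biotin substrate so inhibition keeps polarization high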
# Cardiac RTF inh = cardiac RTF calcium desensitization. IANBD-labeled cardiac RTF, Ca2+ fluorescence. P19429+P45379. inhibition, % at 7.15 µM. AID 493244. 0.12% of 340,000 active;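 active means inhibition above the mean inhibition of all tested compounds plus 3 SD, cut at about 17% in these data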;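 further: assay run at fixed EC70 calcium of 1.6 mM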
# IDE cell activ = activators of human insulin-degrading enzyme in cells; P14735; HEK cells, FAbeta-B cleavage, fluorescence polarization; 0% vehicle, 100% cell-free pure enzyme wells; activation, % at 5.96 µM; 0.073% of 340,000 active;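 active means activation above the mean of all tested compounds plus 3 SD, set per screening campaign, cut at about 17% in these data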
# RTF Ca sens act = increases calcium sensitivity of human cardiac regulated thin filaments | P19429+P45379 | activation, % at 7.2 µM | 0.24% of 340,000 active | IANBD-labeled TnC RTF fluorescence at EC20 calcium; 0% EC20 calcium, 100% full calcium;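 active means activation above the mean over all tested compounds plus 3 SD, cut at about 30% in these data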;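 further: rise in fluorescence read as greater calcium sensitivity of cardiac thin filaments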
# Numbers stand for hits; . = inactive; / = no result shown.
SMILES,IDE inh,Cardiac RTF inh,IDE cell activ,RTF Ca sens act
Fc1ccc2[nH]c3c(N4CCN(C5CCCCC5)CC4)ncnc3c2c1,20,/,/,/
CC(=O)Nc1cc2c(cc1C(=O)c1ccccc1)OCCO2,.,.,18,.
OCCCNc1ncnc2c1[nH]c1ccccc12,.,.,.,.
COc1ccc2oc(C(=O)OC(C)C(=O)NC3(C#N)CCCCC3)c(C)c2c1 (configuration not stated),.,.,.,.
N#Cc1c(N)n(Cc2ccccc2)c(=O)c2cc([N+](=O)[O-])ccc12,.,.,.,.
CCCCNC(=O)COC(=O)c1c2c(nc3ccccc13)/C(=C\c1cccs1)CC2,/,.,.,37
N#Cc1c(NC(=S)NC(=O)c2ccccc2)sc2c1CCN(CCc1ccccc1)C2,74,/,/,/
COc1ccccc1C(=O)NN(C)C1=NS(=O)(=O)c2ccccc21,.,.,.,60
Nc1nccnc1C(=O)OCC(=O)NCCc1ccc(S(N)(=O)=O)cc1,.,.,.,.
O=C(CN1C(=O)COc2ccc(S(=O)(=O)N3CCCC3)cc21)NCc1ccccn1,.,.,19,.
CCOC(=O)N1CCC(N2CCN(C3CCCC3)C(CCO)C2)CC1 (configuration not stated),.,.,.,.
CCn1nc(-c2ccccc2)c2nc3ccccc3nc21,.,.,.,50
O=[N+]([O-])c1ccc(C2=NN(c3ccccc3)C(c3ccco3)C2)cc1 (configuration not stated),/,.,.,.
O=C(O)C(CCc1ccccc1)(Cc1ccccc1)C(=O)O,/,.,.,.
CCOC(=O)/C=C1\SCC(=O)N1CC(O)CN1C(=O)CS/C1=C/C(=O)OCC (configuration not stated),/,.,.,.
COc1ccc(N/C=C2\CCOC2=O)cc1,.,.,.,.
c1ccc(-c2cn3nc4c(nc3n2)CCCC4)cc1,.,.,.,31
Cc1ccccc1OCC(=O)OCC(=O)NCc1ccccc1,.,.,.,.
O=C(/C=C/c1ccccc1)c1ccc2c(c1)OCO2,.,.,.,.
N#C/C(=C\c1ccc(-c2ccc(C(=O)O)cc2)o1)c1nc2ccccc2[nH]1,/,.,.,54
O=C(CN1CCN(CN2C(=O)NC3(CCCCCC3)C2=O)CC1)Nc1ccc(F)cc1,.,.,19,.
CC(C)(C)C1CCC2(CC1)C(C#N)=C(SCC(=O)Nc1ccccc1)NC(=O)C2C#N (configuration not stated),.,.,.,.
COc1cccc(OC)c1C(=O)Nc1sc2c(c1C(N)=O)CCN(Cc1ccccc1)C2,.,.,.,.
CCOC(=O)CNC(=O)C1(NC(=O)CNC(=O)OCc2ccccc2)CCCC1,/,.,.,.
Nc1ccc2c3c(cccc13)-c1ccccc1-2,/,.,.,359
SMILES,IDE inh,Cardiac RTF inh,IDE cell activ,RTF Ca sens act
COC(=O)N1C(=O)[C@@](c2ccccc2)(C2CCCCC2)N1C(=O)OC,.,.,.,.
COc1cccc(CNc2ccc3c(c2)ncn3C(C)C)c1OC,.,.,20,.
Cc1nc(Cl)c2c(n1)NC1=C(O2)C(=O)CCC1,.,.,.,47
Cc1nc(-n2[nH]c3c(c2=O)CCCC3)[nH]c(=O)c1Cc1ccccc1,.,.,.,33
NC(=O)c1c(NC(=O)C2COc3ccccc3O2)sc2c1CCN(Cc1ccccc1)C2 (configuration not stated),.,.,.,38
COc1ccc(NC(=O)CSc2nc3[nH]ncc3c(=O)n2-c2ccccc2OC)cc1OC,21,.,.,.
CN(C)CCNc1ccc2ncn3c4ccc(O)cc4c(=O)c1c23,/,.,.,170
O=S(=O)(O)c1cc(O)c2c(O)c(N=Nc3cc(Cl)ccc3O)c(S(=O)(=O)O)cc2c1,.,27,.,.
O=C1c2ccccc2C(Nc2ccc3nc(-c4cccnc4)[nH]c3c2)N1Cc1ccco1 (configuration not stated),.,.,18,.
CCCCn1c(SC(C)C(N)=O)nc2cc(C(=O)OC)ccc2c1=O (configuration not stated),.,.,.,.
CCN(C[C@H]1N[C@@](CC)(C(=O)OC)[C@H]2C(=O)N(Cc3ccccc3)C(=O)[C@@H]12)C(=O)NC(C)C,.,.,.,.
Nc1cc(N)nc(SCCOc2ccccc2)n1,.,.,23,.
CCn1cc(Cl)c(C(=O)Nc2c(C)nn(Cc3c(F)c(F)c(F)c(F)c3F)c2C)n1,/,.,.,.
COc1cc(OC)c(-c2c3cc(O)c(=O)cc-3oc3cc(O)c(O)cc23)cc1OC,.,.,41,894
O=C(Nc1ccc(F)cc1)c1cccnn1,.,.,.,.
Oc1ccc2c(c1)OCC1(O)Cc3cc(O)c(O)cc3C21 (configuration not stated),/,.,34,.
CC(=O)Nc1ccc(N=Cc2nc(-c3ccc(C)cc3)oc2O)cc1,.,.,.,38
